{"source": "PubChem BioAssay (EPA / NIEHS)", "note": "“And” between values parts separate entries of the source, which are not always exact repeats. Identical values can stand only once. The source made the active and inactive calls. The calls were made as follows: active = hit-call score of the fitted dose curve at least 0.9, where 1 is the maximum; inactive = score below 0.9."}
{"read-out": "Interferon-inducible T-cell alpha chemoattractant (ITAC), CXCL11 (gene 6373)", "assay": "BSK_BE3C_ITAC: BioMAP Diversity Plus: BE3C Assay for Interferon-inducible T-cell alpha chemoattractant (ITAC) Biomarker Activity (AID 2284279)", "details": "primary human bronchial epithelial cells", "how_it_was_run": "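ELISA read-out of I-TAC after 24 h chemical dosing of human lung primary bronchial epithelial cells; gain-of-signal fit vs DMSO baseline. Parallel SRB total-protein staining (0.1% SRB, 10% TCA fixation, 560 nm) assessed cytotoxicity.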"}
{"smiles": "C=C(C)C(=O)OCC(F)(F)C(F)(F)C(F)(F)F", "outcome": "inactive"}
{"smiles": "C=CC(F)(F)C(F)(F)C(F)(F)C(F)(F)C(F)(F)C(F)(F)C(F)(F)C(F)(F)C=C", "outcome": "inactive"}
{"smiles": "C=C(C)C(=O)OCC(F)(F)C(F)(F)C(F)(F)C(F)(F)C(F)(F)C(F)(F)C(F)(F)F", "outcome": "inactive"}
{"smiles": "Cc1ccc(S(=O)(=O)OCC(F)(F)C(F)(F)C(F)(F)C(F)(F)C(F)(F)C(F)F)cc1", "outcome": "inactive"}
{"smiles": "FC(F)(F)C(F)(F)CNCC(F)(F)C(F)(F)F", "outcome": "inactive"}
{"smiles": "FC(F)(F)C(F)(F)C(F)(F)N(C(F)(F)C(F)(F)C(F)(F)F)C(F)(F)C(F)(F)C(F)(F)F", "outcome": "inactive"}
{"smiles": "OCC(F)(F)C(F)(F)C(F)(F)C(F)(F)C(F)(F)C(F)(F)F", "outcome": "inactive"}
{"smiles": "CC(C)(C)C(=O)CC(=O)C(F)(F)C(F)(F)C(F)(F)F", "outcome": "inactive"}
{"smiles": "FC(F)(F)C(F)(F)C(F)(F)C(F)(F)C(F)(F)C(F)(F)C(F)(F)Br", "outcome": "inactive"}
{"smiles": "CCO[Si](CCC(F)(F)C(F)(F)C(F)(F)C(F)(F)C(F)(F)C(F)(F)F)(OCC)OCC", "outcome": "inactive"}
{"smiles": "FC(F)(F)C(F)(F)C(F)(F)C(F)(F)CCI", "outcome": "inactive"}
{"smiles": "FC(F)(F)C(F)(F)C(F)(F)C(F)(F)C(F)(F)C(F)(F)C(F)(F)C(F)(F)F", "outcome": "inactive"}
{"smiles": "FC(F)(F)C(F)(F)C(F)(F)C(F)(F)C(F)(F)C(F)(F)C(F)(F)C(F)(F)CCS", "outcome": "inactive"}
{"smiles": "O=C(O)C(F)(F)C(F)(F)C(F)(F)C(F)(F)C(F)(F)C(F)(F)C(F)(F)C(F)(F)C(F)(F)C(F)(F)C(F)(F)C(F)(F)F", "outcome": "inactive"}
{"smiles": "OCC(F)(F)C(F)(F)C(F)(F)F", "outcome": "inactive"}
{"smiles": "NC(=O)C(F)(F)C(F)(F)C(F)(F)C(F)(F)F", "outcome": "inactive"}
{"smiles": "O=C(O)C(F)(F)C(F)(F)C(F)F", "outcome": "inactive"}
{"smiles": "C=CC(F)(F)C(F)(F)C(F)(F)C(F)(F)C(F)(F)C(F)(F)C(F)(F)C(F)(F)F", "outcome": "inactive"}
{"smiles": "OCCCC(F)(F)C(F)(F)C(F)(F)F", "outcome": "inactive"}
{"smiles": "C=CC(=O)OCC(F)(F)C(F)(F)C(F)(F)C(F)(F)COC(=O)C=C", "AC50": "45.3 µM (active) and 39.4 µM (active)"}
{"smiles": "CCCCC(CC)COP(=O)(O)OCC(CC)CCCC", "note": "(centres undefined)", "AC50": "28.9 µM (active)"}
{"smiles": "O=C(O)C(F)(OC(F)(F)C(F)(OC(F)(F)C(F)(OC(F)(F)C(F)(F)C(F)(F)F)C(F)(F)F)C(F)(F)F)C(F)(F)F", "note": "(centres undefined)", "outcome": "inactive"}
{"smiles": "O=C(O)C(F)(F)C(F)(F)C(F)(F)C(F)(F)C(F)(F)C(F)(F)C(F)(F)C(F)(F)C(F)(F)C(F)F", "AC50": "9.92 µM (active) and 11.3 µM (active)"}
{"smiles": "FC(F)(F)C(F)(F)C(F)(F)C(F)(F)C(F)(F)CCI", "outcome": "inactive"}
{"smiles": "CCCCCCOC(=O)c1ccccc1O", "outcome": "inactive"}
{"smiles": "C=CC(=O)OCC(F)(F)C(F)(F)C(F)(F)C(F)(F)C(F)(F)C(F)(F)C(F)(F)F", "outcome": "inactive"}
{"smiles": "FC(F)(F)C(F)(F)C(F)(F)CI", "outcome": "inactive"}
{"read-out": "Interleukin-8 (IL8), CXCL8 (gene 3576)", "assay": "BSK_BE3C_IL8: BioMAP Diversity Plus: BE3C Assay for Interleukin-8 (IL8) Biomarker Activity (AID 2284280)", "details": "primary human bronchial epithelial cells", "how_it_was_run": "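Measured at 24 h after treatment, IL-8 from human primary bronchial epithelial cells is determined by ELISA, and the response is modelled as increasing relative to DMSO negative control.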"}
{"smiles": "C=C(C)C(=O)OCC(F)(F)C(F)(F)C(F)(F)F", "outcome": "inactive"}
{"smiles": "C=CC(F)(F)C(F)(F)C(F)(F)C(F)(F)C(F)(F)C(F)(F)C(F)(F)C(F)(F)C=C", "outcome": "inactive"}
{"smiles": "C=C(C)C(=O)OCC(F)(F)C(F)(F)C(F)(F)C(F)(F)C(F)(F)C(F)(F)C(F)(F)F", "outcome": "inactive"}
{"smiles": "Cc1ccc(S(=O)(=O)OCC(F)(F)C(F)(F)C(F)(F)C(F)(F)C(F)(F)C(F)F)cc1", "outcome": "inactive"}
{"smiles": "FC(F)(F)C(F)(F)CNCC(F)(F)C(F)(F)F", "outcome": "inactive"}
{"smiles": "FC(F)(F)C(F)(F)C(F)(F)N(C(F)(F)C(F)(F)C(F)(F)F)C(F)(F)C(F)(F)C(F)(F)F", "outcome": "inactive"}
{"smiles": "OCC(F)(F)C(F)(F)C(F)(F)C(F)(F)C(F)(F)C(F)(F)F", "outcome": "inactive"}
{"smiles": "CC(C)(C)C(=O)CC(=O)C(F)(F)C(F)(F)C(F)(F)F", "outcome": "inactive"}
{"smiles": "FC(F)(F)C(F)(F)C(F)(F)C(F)(F)C(F)(F)C(F)(F)C(F)(F)Br", "outcome": "inactive"}
{"smiles": "CCO[Si](CCC(F)(F)C(F)(F)C(F)(F)C(F)(F)C(F)(F)C(F)(F)F)(OCC)OCC", "outcome": "inactive"}
{"smiles": "FC(F)(F)C(F)(F)C(F)(F)C(F)(F)CCI", "outcome": "inactive"}
{"smiles": "FC(F)(F)C(F)(F)C(F)(F)C(F)(F)C(F)(F)C(F)(F)C(F)(F)C(F)(F)F", "outcome": "inactive"}
{"smiles": "FC(F)(F)C(F)(F)C(F)(F)C(F)(F)C(F)(F)C(F)(F)C(F)(F)C(F)(F)CCS", "outcome": "inactive"}
{"smiles": "O=C(O)C(F)(F)C(F)(F)C(F)(F)C(F)(F)C(F)(F)C(F)(F)C(F)(F)C(F)(F)C(F)(F)C(F)(F)C(F)(F)C(F)(F)F", "outcome": "inactive"}
{"smiles": "OCC(F)(F)C(F)(F)C(F)(F)F", "outcome": "inactive"}
{"smiles": "NC(=O)C(F)(F)C(F)(F)C(F)(F)C(F)(F)F", "outcome": "inactive"}
{"smiles": "O=C(O)C(F)(F)C(F)(F)C(F)F", "outcome": "inactive"}
{"smiles": "C=CC(F)(F)C(F)(F)C(F)(F)C(F)(F)C(F)(F)C(F)(F)C(F)(F)C(F)(F)F", "outcome": "inactive"}
{"smiles": "OCCCC(F)(F)C(F)(F)C(F)(F)F", "outcome": "inactive"}
{"smiles": "C=CC(=O)OCC(F)(F)C(F)(F)C(F)(F)C(F)(F)COC(=O)C=C", "AC50": "7.98 µM (active) and 7.77 µM (active)"}
{"smiles": "CCCCC(CC)COP(=O)(O)OCC(CC)CCCC", "note": "(centres undefined)", "outcome": "inactive"}
{"smiles": "O=C(O)C(F)(OC(F)(F)C(F)(OC(F)(F)C(F)(OC(F)(F)C(F)(F)C(F)(F)F)C(F)(F)F)C(F)(F)F)C(F)(F)F", "note": "(centres undefined)", "outcome": "inactive"}
{"smiles": "O=C(O)C(F)(F)C(F)(F)C(F)(F)C(F)(F)C(F)(F)C(F)(F)C(F)(F)C(F)(F)C(F)(F)C(F)F", "outcome": "inactive"}
{"smiles": "FC(F)(F)C(F)(F)C(F)(F)C(F)(F)C(F)(F)CCI", "outcome": "inactive"}
{"smiles": "CCCCCCOC(=O)c1ccccc1O", "outcome": "inactive"}
{"smiles": "C=CC(=O)OCC(F)(F)C(F)(F)C(F)(F)C(F)(F)C(F)(F)C(F)(F)C(F)(F)F", "outcome": "inactive"}
{"smiles": "FC(F)(F)C(F)(F)C(F)(F)CI", "outcome": "inactive"}
